Where “and” joins values, the source holds several entries; their conditions need not be identical. Equal entries are not always repeated. Inconclusive results are not listed. A call without a number means that no potency is given here. Calls of active or inactive are those of the source. Calls follow the shape of the full dose curve.

The first experiment in a line: Cytotoxicity counterscreen for inhibitors of SARS-CoV-2 cell entry (AID 1645845). Also: nearly all actives have a fitted effect of over 50% in size. The following applies: cell viability (SARS-CoV-2 entry assay cells); series mostly up to 57.1 µM; activity change, negative = cytotoxicity: at the top concentration. Put shortly:
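Expi293F/hACE2 cells seeded overnight; cpd pin-transferred in DMSO, 1 h preincubation, + media, 48 h 37 C 5% CO2; ATPLite 1step luminescence; normalized to cells and no cells.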
Background: Counterscreens check selectivity or assay interference.
Regarding `C/C=C/c1ccc(O)c(OC)c1`, the compound was called inactive.
Take `CCCn1cnc2c1c(=O)n(CCCCC(C)=O)c(=O)n2C`: the compound was classed as inactive.
On to `NC(N)=NC(=O)c1nc(Cl)c(N)nc1N`, for which the Potency result is “inactive”.
`CN1CCCN=C1/C=C/c1cccs1`: the Potency result was “inactive”.
Turning to `Cc1cc(=O)oc2cc(O)ccc12`, the Potency entry is “inactive”.
With `CCOc1c(N2CCOCC2)cnn(C)c1=O`, the “activity change, negative = cytotoxicity” value was 4.62% (inactive).
`O=C(O)C(=O)Nc1cccc(-c2nn[nH]n2)c1`: the Potency result was “inactive”.
Take `CCN[C@H]1C[C@H](C)S(=O)(=O)c2sc(S(N)(=O)=O)cc21`: the Potency result was “inactive”.
Consider `CC[C@H](NC(C)C)[C@H](O)c1ccc(O)c2[nH]c(=O)ccc12`, for which the Potency result is “inactive”.
Turning to `O=C(O)/C=C/c1ccc(Cn2ccnc2)cc1`, the Potency result was “inactive”.
For the compound `NCCc1cnc[nH]1`, the Potency entry is “inactive”.
Consider `CCOCC(O)COc1ccc(NC(=O)CC[S+](C)C)cc1` (centres undefined), for which the Potency result was “inactive”.
As for `C[N+]1(CC2COC(c3ccccc3)(c3ccccc3)O2)CCCCC1` (centres undefined), the “activity change, negative = cytotoxicity” value is -4.33% [at 27.1 µM] (inactive).
Consider `c1ccc([C@H]2CN3CCSC3=N2)cc1`, for which the Potency result is “inactive”.
Consider `CC(=O)OCC(=O)[C@@]12N=C(C)O[C@@H]1C[C@H]1[C@@H]3CCC4=CC(=O)C=C[C@]4(C)[C@H]3[C@@H](O)C[C@@]12C`, for which the Potency result was “inactive”.
As for `CN1CC(=O)N2[C@H](c3ccc4c(c3)OCO4)c3[nH]c4ccccc4c3C[C@@H]2C1=O`, the “activity change, negative = cytotoxicity” value is 1.65% (inactive).
As for `O=c1oc2c(O)c(O)cc3c(=O)oc4c(O)c(O)cc1c4c23`, the Potency entry was “inactive”.
`Cc1c(F)cc2c(=O)c(C(=O)O)cn3c2c1CCC3C` (centres undefined): the compound was called inactive.
On to `CCOC(=O)c1ccc(NC(=O)CN2CCCCC2)cc1`, for which the “activity change, negative = cytotoxicity” value was 2.63% (inactive).
On to `Cc1ncc(COP(=O)(O)O)c(C=O)c1O`, for which the call was inactive.
Turning to `Cc1cc(C(C)(C)C)c(O)c(C)c1CC1=NCCN1`, the Potency entry is “inactive”.
The same measure, in the same setting: the same measure for `COc1ccc2[nH]c(S(=O)Cc3ncc(C)c(OC)c3C)nc2n1` (centres undefined): “inactive”.

The nature of a further experiment: Primary qHTS to identify inhibitors of SARS-CoV-2 cell entry (AID 1645846). Also: nearly all actives have a fitted effect of over 45% in size. The following applies: SARS-CoV-2 pseudovirus cell entry assay, luminescence; activity change, negative = inhibition: at 57.1 µM (top of the series) unless noted; series mostly up to 57.1 µM. Put shortly: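 Inhibition of spike-mediated entry was scored in human ACE2-transfected Expi293F cells. Particles were MLV-pseudotyped with Wuhan-Hu-1 S carrying a 19-aa C-terminal deletion; signal was luciferase after two days, scaled between spike PP and fusion-protein-free PP.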
(In general: qHTS replaces the single test concentration by a dilution series.)
As to `CN(C)C(=O)Oc1cccc([N+](C)(C)C)c1`, the activity change, negative = inhibition is -1.02%.
For the compound `CCC(=O)O[C@]1(C(=O)CCl)[C@@H](C)C[C@H]2[C@@H]3CCC4=CC(=O)C=C[C@]4(C)[C@@]3(F)[C@@H](O)C[C@@]21C`, the compound was classed as inactive and the activity change, negative = inhibition is -9.65%.
Regarding `CCCCNc1cc(C(=O)O)cc(S(N)(=O)=O)c1Oc1ccccc1`, the outcome was inactive and the activity change, negative = inhibition is -16.4%.
For `CCCN(CCC)C(=O)C(CCC(=O)O)NC(=O)c1ccccc1` (centres undefined), the call was inactive and the activity change, negative = inhibition came to 2.74%.
As for `C#C[C@]1(O)CC[C@H]2[C@@H]3[C@H](C)CC4=C(CCC(=O)C4)[C@H]3CC[C@@]21C`, the call was inactive and the activity change, negative = inhibition is -14.1%.
Turning to `O=C1OC2(c3ccc(O)cc3Oc3cc(O)ccc32)c2ccccc21`, the compound was classed as inactive.
As to `CCOC(=O)c1c(N)sc2c1CCN(Cc1ccccc1)C2`, the outcome was inactive.
With `CCOC(=O)[C@H](CCc1ccccc1)N[C@H]1CS[C@H](c2cccs2)CN(CC(=O)O)C1=O`, the outcome was inactive and the activity change, negative = inhibition is -4.69%.
In the case of `CCCc1cc(C(N)=S)ccn1`, the compound was called inactive and the activity change, negative = inhibition was -4.59%.
Regarding `NC(N)=NCCC[C@H](N)C(=O)O`, the outcome was “inactive [at 5.25 µM]”.
For `C[C@H]1C[C@H]2[C@@H]3CCC4=CC(=O)C=C[C@]4(C)[C@H]3C(=O)C[C@]2(C)[C@@]1(O)C(=O)CO`, the compound was called inactive and the activity change, negative = inhibition was found to be 4.44%.
Consider `C[C@]12CCC(=O)C=C1CC[C@@H]1[C@@H]2[C@@H](O)C[C@@]2(C)[C@H]1CC[C@]2(O)C(=O)CO`, for which the compound was classed as inactive and the activity change, negative = inhibition is 4.28%.
`Cc1cc(C(C)(C)C)cc(C)c1CC1=NCCN1`: the compound was classed as inactive and the activity change, negative = inhibition was -16.7%.
On to `O=S(=O)(c1cccc2cnccc12)N1CCCNCC1`, for which the result was inactive and the activity change, negative = inhibition was -0.418%.
In the case of `Cc1cccc(N(C)C(=S)Oc2ccc3ccccc3c2)c1`, the activity change, negative = inhibition is -10.5% and -29.1%.
On to `Oc1cc(O)c2c(c1)O[C@H](c1ccc(O)c(O)c1)[C@H](O)C2`, for which the activity change, negative = inhibition was -5.55%.
Regarding `CCN1CCN(c2cc(-c3ccc(F)cc3)c3c(n2)CCCCCC3)CC1`, the “outcome” value was “inactive [at 27.1 µM]”.
As for `C/C=C/c1ccc(O)c(OC)c1`, the activity change, negative = inhibition is -1.3%.
For `CCCn1cnc2c1c(=O)n(CCCCC(C)=O)c(=O)n2C`, the call was inactive.
As to `NC(N)=NC(=O)c1nc(Cl)c(N)nc1N`, the outcome was inactive and the activity change, negative = inhibition is -0.658% [at 114 µM].
In the case of `CN1CCCN=C1/C=C/c1cccs1`, the activity change, negative = inhibition was -29.2%.
`Cc1cc(=O)oc2cc(O)ccc12`: the outcome was inactive and the activity change, negative = inhibition is -8.91%.
For `CCOc1c(N2CCOCC2)cnn(C)c1=O`, the result was inactive.
As to `O=C(O)C(=O)Nc1cccc(-c2nn[nH]n2)c1`, the result was inactive and the activity change, negative = inhibition was -0.181%.
Consider `CCN[C@H]1C[C@H](C)S(=O)(=O)c2sc(S(N)(=O)=O)cc21`, for which the result was inactive and the activity change, negative = inhibition is -17.9%.
For `CC[C@H](NC(C)C)[C@H](O)c1ccc(O)c2[nH]c(=O)ccc12`, the result was inactive and the activity change, negative = inhibition came out at 1.27%.
Turning to `O=C(O)/C=C/c1ccc(Cn2ccnc2)cc1`, the Potency result is “inactive”.
For `NCCc1cnc[nH]1`, the compound was called inactive and the activity change, negative = inhibition is 0.209%.
As to `CCOCC(O)COc1ccc(NC(=O)CC[S+](C)C)cc1` (centres undefined), the compound was called inactive and the activity change, negative = inhibition was -2.31%.
For the compound `C[N+]1(CC2COC(c3ccccc3)(c3ccccc3)O2)CCCCC1` (centres undefined), the activity change, negative = inhibition worked out at 1.26% [at 27.1 µM].
For `c1ccc([C@H]2CN3CCSC3=N2)cc1`, the compound was called inactive and the activity change, negative = inhibition was -16.1%.
On to `CC(=O)OCC(=O)[C@@]12N=C(C)O[C@@H]1C[C@H]1[C@@H]3CCC4=CC(=O)C=C[C@]4(C)[C@H]3[C@@H](O)C[C@@]12C`, for which the result was inactive and the activity change, negative = inhibition is -14%.
With `CN1CC(=O)N2[C@H](c3ccc4c(c3)OCO4)c3[nH]c4ccccc4c3C[C@@H]2C1=O`, the “outcome” value is “inactive; activator” and the activity change, negative = inhibition was -9.6%.
For the compound `O=c1oc2c(O)c(O)cc3c(=O)oc4c(O)c(O)cc1c4c23`, the “outcome” value is “inactive [at 27.1 µM]” and the activity change, negative = inhibition was -5.97% [at 27.1 µM].
As to `Cc1c(F)cc2c(=O)c(C(=O)O)cn3c2c1CCC3C` (centres undefined), the result was inactive.
Take `CCOC(=O)c1ccc(NC(=O)CN2CCCCC2)cc1`: the activity change, negative = inhibition is -7.85%.
Take `Cc1ncc(COP(=O)(O)O)c(C=O)c1O`: the activity change, negative = inhibition is -19%.
For the compound `Cc1cc(C(C)(C)C)c(O)c(C)c1CC1=NCCN1`, the compound was classed as inactive and the activity change, negative = inhibition is -17.1%.
For the compound `COc1ccc2[nH]c(S(=O)Cc3ncc(C)c(OC)c3C)nc2n1` (centres undefined), the result was inactive and the activity change, negative = inhibition is -10.1%.
